What all share (set-up): scale not given: direction of the effect not stated beside the values
Test [1] addresses Protein translocase subunit SecA (Escherichia coli (strain K12)) (UniProt P10408). The test is described as follows: Assay to Identify E. coli SecA ATPase Inhibitors. The conditions noted are these: 30 µM. It counts as functional.
Test [2] concerns the target T1, Ubiquitin-activating enzyme e1, putative (Leishmania donovani (strain BPK282A1)) (UniProt E9BSI1).
T1 sequence (whole entry): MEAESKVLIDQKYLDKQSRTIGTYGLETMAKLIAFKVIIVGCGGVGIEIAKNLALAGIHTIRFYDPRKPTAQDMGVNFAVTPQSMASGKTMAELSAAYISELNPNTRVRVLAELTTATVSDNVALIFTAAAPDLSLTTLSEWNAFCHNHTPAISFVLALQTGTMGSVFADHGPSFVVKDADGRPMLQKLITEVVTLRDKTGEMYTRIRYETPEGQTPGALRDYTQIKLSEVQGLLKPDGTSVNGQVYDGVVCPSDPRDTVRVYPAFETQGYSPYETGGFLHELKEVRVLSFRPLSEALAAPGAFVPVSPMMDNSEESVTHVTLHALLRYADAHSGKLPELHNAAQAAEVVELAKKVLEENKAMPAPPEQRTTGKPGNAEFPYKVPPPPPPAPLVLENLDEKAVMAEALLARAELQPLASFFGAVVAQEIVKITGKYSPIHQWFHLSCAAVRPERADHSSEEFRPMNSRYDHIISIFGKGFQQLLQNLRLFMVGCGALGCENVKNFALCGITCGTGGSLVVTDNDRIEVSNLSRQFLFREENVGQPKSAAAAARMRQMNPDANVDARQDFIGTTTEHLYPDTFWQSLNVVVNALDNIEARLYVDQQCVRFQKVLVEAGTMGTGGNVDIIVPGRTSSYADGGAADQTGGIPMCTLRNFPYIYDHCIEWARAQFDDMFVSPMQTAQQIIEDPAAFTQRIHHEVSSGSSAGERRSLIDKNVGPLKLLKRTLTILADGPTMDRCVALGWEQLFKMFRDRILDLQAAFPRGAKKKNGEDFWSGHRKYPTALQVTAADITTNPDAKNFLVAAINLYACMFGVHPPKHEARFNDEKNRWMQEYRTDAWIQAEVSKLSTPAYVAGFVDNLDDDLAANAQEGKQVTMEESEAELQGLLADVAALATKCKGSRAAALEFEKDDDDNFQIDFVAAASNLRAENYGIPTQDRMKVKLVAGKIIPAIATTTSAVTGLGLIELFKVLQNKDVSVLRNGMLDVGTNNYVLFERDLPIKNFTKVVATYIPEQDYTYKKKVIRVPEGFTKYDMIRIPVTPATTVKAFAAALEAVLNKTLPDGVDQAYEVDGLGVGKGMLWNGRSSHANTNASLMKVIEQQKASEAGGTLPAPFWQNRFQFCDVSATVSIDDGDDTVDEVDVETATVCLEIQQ
Nature of the test: Leishmania donovani Ubiquitin Activating Enzyme (LdE1). The conditions noted are these: 30 µM. It counts as functional.

Test [3] addresses AMP-activated protein kinase, AMPK (Homo sapiens) (UniProt P54646+O43741+P54619+Q9UGJ0+Q9Y478+Q13131+Q9UGI9). The test is described as follows: AMP-dependent Kinase enzyme assay. An in vitro enzyme assay that detects ADP turnover that is directly proportional to AMPK activity. This uses naive AMPK that is activated during the assay with MK-8722. The conditions noted are these: 30 µM. The format is functional.

Test [4] has as its target Sialic acid-binding Ig-like lectin 9 (Homo sapiens) (UniProt Q9Y336). Nature of the test: Hs-Siglec9 ALPHAscreen SOP 20170721. The conditions noted are these: 10 µM. On the technique in general: Bead proximity is the source of the signal in Alpha formats.
A further test concerns Trypanosoma cruzi. Nature of the test: Trypanosoma cruzi phosphomannomutase and mannose-1-phosphate guanylyltransferase assay. The format is functional. The conditions noted are these: 10 µM.
In test [5] the target is T2, Arginase-2, mitochondrial (Homo sapiens) (UniProt P78540).
T2 sequence (whole entry): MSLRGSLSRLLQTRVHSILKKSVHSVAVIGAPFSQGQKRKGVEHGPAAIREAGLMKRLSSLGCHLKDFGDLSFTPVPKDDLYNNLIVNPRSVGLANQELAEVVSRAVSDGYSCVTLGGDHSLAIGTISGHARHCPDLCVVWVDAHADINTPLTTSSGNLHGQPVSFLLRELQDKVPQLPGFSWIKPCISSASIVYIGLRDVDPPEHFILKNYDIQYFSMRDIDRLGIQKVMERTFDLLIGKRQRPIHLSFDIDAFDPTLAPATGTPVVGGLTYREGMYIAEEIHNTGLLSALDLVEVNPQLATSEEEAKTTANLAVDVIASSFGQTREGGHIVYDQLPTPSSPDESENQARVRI
The test is described as follows: in vitro enzyme assay to detect the production of urea directly proportional to the activity of Arginase II. Also: in the data most compounds retested in dose-response had high values. It counts as functional. The conditions noted are these: 33.3 µM.

The target in test [6] is T3, Proteasome subunit beta (Trypanosoma cruzi) (UniProt O96673).
T3 sequence (whole entry): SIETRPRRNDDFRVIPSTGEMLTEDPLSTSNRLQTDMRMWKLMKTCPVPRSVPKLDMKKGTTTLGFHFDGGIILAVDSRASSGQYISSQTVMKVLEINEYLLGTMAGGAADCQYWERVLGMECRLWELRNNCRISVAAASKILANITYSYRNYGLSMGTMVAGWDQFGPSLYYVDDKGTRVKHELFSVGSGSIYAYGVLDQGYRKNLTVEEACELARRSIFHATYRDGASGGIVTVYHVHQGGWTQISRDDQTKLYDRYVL
The test is described as follows: Trypanosoma cruzi proteasome chymotrypsin-like activity (TcProtChymo) assay. Also: in the data most compounds retested in dose-response had high values. The conditions noted are these: 9.37 µM. The format is functional.

The species entered for a further test is Homo sapiens. Nature of the test: To identify inhibition of the IFN signalling (Jak-Stat) pathway via expression of an eGFP reporter gene under the control of an IFN-stimulated response element (ISRE) containing MxA promoter. The format is functional. The conditions noted are these: 30 µM. For orientation: In a reporter assay the amount or activity of a reporter protein is the signal.

In test [7] the target is T4, Tyrosyl-tRNA synthetase, putative (Trypanosoma cruzi (strain CL Brener)) (UniProt Q4DSP6).
T4 sequence (whole entry): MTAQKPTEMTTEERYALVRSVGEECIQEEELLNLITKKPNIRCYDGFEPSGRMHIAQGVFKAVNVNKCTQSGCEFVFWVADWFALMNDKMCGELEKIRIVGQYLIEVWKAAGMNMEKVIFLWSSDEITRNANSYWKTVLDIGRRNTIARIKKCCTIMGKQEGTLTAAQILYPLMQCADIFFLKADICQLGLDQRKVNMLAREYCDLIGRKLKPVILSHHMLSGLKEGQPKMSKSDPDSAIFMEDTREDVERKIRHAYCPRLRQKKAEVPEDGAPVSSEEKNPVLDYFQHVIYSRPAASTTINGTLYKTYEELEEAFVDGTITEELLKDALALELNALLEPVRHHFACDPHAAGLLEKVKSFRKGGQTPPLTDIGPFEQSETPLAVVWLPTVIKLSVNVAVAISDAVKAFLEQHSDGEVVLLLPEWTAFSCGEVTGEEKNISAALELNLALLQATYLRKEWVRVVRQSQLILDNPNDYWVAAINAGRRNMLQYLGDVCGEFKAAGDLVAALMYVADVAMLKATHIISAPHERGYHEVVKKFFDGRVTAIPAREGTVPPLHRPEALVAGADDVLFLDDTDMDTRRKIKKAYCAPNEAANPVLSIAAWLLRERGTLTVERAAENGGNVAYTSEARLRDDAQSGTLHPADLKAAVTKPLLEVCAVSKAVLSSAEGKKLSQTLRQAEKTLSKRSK
Nature of the test: Trypanosoma cruzi tyrosyl tRNA synthetase (TcYRS) _High Tyrosine SOP. Also: in the data most compounds retested in dose-response had high values. The conditions noted are these: 30 µM. The format is functional.

The target of test [8] is T4, Tyrosyl-tRNA synthetase, putative (Trypanosoma cruzi (strain CL Brener)). The test is described as follows: Trypanosoma cruzi tyrosyl tRNA synthetase (TcYRS) SOP. It counts as functional. The conditions noted are these: 30 µM.
Test [9] has as its target Chromo domain-containing protein 1 (Saccharomyces cerevisiae (strain ATCC 204508 / S288c) (Baker's yeast)) (UniProt P32657). The test is described as follows: ScCHD-1 Enzyme Inhibition Assay. Also: in the data most compounds retested in dose-response had high values. It counts as functional. The conditions noted are these: 30 µM.

Our source for the Percent Effect values is ChEMBL document CHEMBL3988442, “University of Dundee, Small-Polar-MMV Screening Library” (2021).

Structures are written as SMILES. For some of these results: Results with a measured potency or affinity are listed apart.

Sialic acid-binding Ig-like lectin 9 (Homo sapiens), sequence (Q9Y336 whole entry): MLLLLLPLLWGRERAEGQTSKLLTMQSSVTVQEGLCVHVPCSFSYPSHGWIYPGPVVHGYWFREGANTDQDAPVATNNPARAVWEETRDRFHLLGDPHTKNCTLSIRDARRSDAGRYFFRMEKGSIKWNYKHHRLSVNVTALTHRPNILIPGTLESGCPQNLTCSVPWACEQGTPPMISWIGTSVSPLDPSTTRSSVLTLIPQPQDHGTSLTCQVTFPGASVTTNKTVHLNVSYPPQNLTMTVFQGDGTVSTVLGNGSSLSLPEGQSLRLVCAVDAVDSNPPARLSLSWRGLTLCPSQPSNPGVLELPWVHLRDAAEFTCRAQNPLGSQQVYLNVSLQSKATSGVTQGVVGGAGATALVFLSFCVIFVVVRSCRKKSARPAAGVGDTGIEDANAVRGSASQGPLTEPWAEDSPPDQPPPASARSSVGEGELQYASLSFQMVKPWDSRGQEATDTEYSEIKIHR
Chromo domain-containing protein 1 (Saccharomyces cerevisiae (strain ATCC 204508 / S288c) (Baker's yeast)), sequence (P32657 whole entry, the tested form may be a part): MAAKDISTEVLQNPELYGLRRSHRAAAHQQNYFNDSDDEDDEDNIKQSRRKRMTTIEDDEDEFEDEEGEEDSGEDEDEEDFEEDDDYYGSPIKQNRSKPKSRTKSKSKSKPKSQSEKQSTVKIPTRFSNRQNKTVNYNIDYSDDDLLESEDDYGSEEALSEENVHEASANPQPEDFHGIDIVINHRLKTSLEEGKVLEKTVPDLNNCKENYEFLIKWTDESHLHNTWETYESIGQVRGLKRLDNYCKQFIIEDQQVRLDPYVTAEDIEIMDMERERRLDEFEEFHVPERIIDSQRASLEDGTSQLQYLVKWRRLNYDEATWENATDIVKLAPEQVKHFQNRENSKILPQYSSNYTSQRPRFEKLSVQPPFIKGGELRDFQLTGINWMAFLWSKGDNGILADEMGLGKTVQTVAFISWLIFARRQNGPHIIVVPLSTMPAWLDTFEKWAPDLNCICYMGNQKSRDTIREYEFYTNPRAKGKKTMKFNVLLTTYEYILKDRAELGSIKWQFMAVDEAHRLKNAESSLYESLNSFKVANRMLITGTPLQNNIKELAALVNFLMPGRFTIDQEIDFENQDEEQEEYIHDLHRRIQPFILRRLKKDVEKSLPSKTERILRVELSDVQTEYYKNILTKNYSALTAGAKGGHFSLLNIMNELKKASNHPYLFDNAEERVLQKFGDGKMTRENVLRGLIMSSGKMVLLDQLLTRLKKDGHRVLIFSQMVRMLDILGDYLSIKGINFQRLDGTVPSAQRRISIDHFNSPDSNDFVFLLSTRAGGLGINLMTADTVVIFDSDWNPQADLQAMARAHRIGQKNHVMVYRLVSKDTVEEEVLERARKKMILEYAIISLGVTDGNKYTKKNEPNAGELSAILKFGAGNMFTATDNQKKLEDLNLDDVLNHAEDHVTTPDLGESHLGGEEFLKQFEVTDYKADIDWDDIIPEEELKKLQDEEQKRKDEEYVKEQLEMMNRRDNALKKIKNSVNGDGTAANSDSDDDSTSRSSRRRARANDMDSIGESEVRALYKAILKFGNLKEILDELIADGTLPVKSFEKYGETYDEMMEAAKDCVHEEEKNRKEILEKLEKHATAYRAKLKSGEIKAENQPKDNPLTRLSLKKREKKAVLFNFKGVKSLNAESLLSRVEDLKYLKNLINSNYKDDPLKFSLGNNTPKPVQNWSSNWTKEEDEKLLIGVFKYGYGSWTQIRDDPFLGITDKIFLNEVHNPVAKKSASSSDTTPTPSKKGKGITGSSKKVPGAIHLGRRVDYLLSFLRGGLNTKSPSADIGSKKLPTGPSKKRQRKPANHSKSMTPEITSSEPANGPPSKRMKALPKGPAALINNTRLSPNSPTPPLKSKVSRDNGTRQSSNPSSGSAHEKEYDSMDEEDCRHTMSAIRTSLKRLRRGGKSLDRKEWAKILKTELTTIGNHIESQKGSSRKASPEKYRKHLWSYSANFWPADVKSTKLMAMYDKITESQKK
Protein translocase subunit SecA (Escherichia coli (strain K12)), sequence (P10408 whole entry): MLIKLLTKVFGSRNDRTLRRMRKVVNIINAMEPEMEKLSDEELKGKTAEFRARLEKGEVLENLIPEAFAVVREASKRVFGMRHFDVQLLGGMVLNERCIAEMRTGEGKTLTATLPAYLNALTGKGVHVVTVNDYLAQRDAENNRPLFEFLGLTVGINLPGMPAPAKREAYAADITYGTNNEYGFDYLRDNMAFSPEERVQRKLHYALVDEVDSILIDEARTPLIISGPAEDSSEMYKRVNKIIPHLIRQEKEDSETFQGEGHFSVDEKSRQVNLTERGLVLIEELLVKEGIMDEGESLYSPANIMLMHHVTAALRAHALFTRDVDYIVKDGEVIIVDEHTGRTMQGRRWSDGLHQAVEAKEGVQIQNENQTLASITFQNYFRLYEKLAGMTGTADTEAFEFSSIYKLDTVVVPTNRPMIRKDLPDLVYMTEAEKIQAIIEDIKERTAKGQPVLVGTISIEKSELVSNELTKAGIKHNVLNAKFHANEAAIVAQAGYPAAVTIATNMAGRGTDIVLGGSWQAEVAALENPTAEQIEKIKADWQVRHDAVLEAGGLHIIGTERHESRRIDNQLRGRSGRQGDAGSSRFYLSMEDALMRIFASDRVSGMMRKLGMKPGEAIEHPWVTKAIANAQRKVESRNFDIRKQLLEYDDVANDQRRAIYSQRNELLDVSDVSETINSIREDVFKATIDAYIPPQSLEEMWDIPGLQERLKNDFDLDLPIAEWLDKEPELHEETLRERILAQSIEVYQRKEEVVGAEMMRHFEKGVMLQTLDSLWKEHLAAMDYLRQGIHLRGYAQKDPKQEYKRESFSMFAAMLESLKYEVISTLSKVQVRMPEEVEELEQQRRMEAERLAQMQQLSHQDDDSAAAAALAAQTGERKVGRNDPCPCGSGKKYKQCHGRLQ

Take `O=C(NCc1ccccn1)N(Cc1ccc(F)cc1F)C1CC1`: the Percent Effect in test [1] is -3.99%; in [2], 12.7%; in test [3], 3.15%; in [4] it was 9.47%; with Trypanosoma cruzi, -0.0944%; in test [5], -1.52%. Moreover, the Percent Effect in [6] is 5%; in the test filed under Homo sapiens, 12%; in test [7], 5.42%; in test [8], 13.9%; in test [9], -5.13%.

For the compound `O=C(NCc1cccs1)C1CN(C(=O)c2cccs2)CC12CCOCC2` (stereo unspecified), the Percent Effect in test [1] is -3.46%; in test [2], 8%; in [3] it was 5.07%; in [4], 1.33%; in the test on Trypanosoma cruzi it was 0.193%; in test [5] it was -43.5%. Also, the Percent Effect is 14.4% in [6]; -4.96% in the test filed under Homo sapiens; 2.08% in [7]; -312% in [8]; -2.49% in [9].

As for `Cc1ccoc1C(=O)N1CC[C@H]2OCC[C@@]2(COCc2ccncc2)C1`, the Percent Effect in [1] is -0.155%; in test [2] it was 15.6%; in [3], 3.21%; in test [4] it was 3.48%; with Trypanosoma cruzi, 2.07%; in test [5], 7.1%. Moreover, the Percent Effect in test [6] was 17.2%; in the test filed under Homo sapiens, 23.7%; in test [7] it was 7.41%; in test [8] it was 16.7%; in test [9] it was -9.72%.

Regarding `Cc1cc(S(=O)(=O)NCc2cccc(C(=O)N3CCCC3)c2)c(C)s1`, the Percent Effect was -4.9% in test [1]; 13% in [2]; -3.16% in test [3]; -6.78% in [4]; 4.21% in the test on Trypanosoma cruzi; -1.9% in test [5]. Further, the Percent Effect was 10.1% in [6]; 15.2% in the test filed under Homo sapiens; 5.71% in test [7]; 21.2% in test [8]; -17.7% in test [9].

Consider `OC(CN1CCOCC1)c1ccc(OC(F)(F)F)cc1` (stereo unspecified), for which the Percent Effect in [1] was -5.02%; in test [2], 2.7%; in test [3], 35.5%; in test [4], -1.38%; with Trypanosoma cruzi, 0.283%; in test [5], 0.401%. Further, the Percent Effect was 4.32% in test [6]; 1.68% in the test filed under Homo sapiens; 6.4% in test [7]; 13.6% in test [8]; -7.59% in test [9].

`Cc1cc(C(C)NC(=O)N2CCC(n3cncn3)CC2)c(C)s1` (stereo unspecified): the Percent Effect in [1] is -4.4%; in test [2] it was 7.59%; in test [3], -0.225%; in test [4], 9.65%; in the test on Trypanosoma cruzi, 1.23%; in test [5], -2.28%. Moreover, the Percent Effect in test [6] was -4.01%; in the test listed under Homo sapiens, 3.67%; in test [7] it was 1.48%; in test [8], 3.8%; in [9], -3.57%.

For the compound `CCCOc1ccc(NC(=O)NCCC(=O)N(C)C)cc1Cl`, the Percent Effect in test [1] was -2.86%; in [2] it was 13.7%; in test [3], -18.2%; in test [4], 4.95%; in the test on Trypanosoma cruzi it was 4.5%; in [5], 0.909%. The Percent Effect in test [6] is 19%; in the test filed under Homo sapiens, 12.8%; in test [7] it was 4.3%; in test [8] it was 12.5%; in test [9] it was -6.34%.

`COc1ccc(CN2C[C@H]3CC[C@](O)(c4ccc(C)cn4)[C@H]3C2)c(F)c1`: the Percent Effect in test [1] is -5%; in test [2], 6.76%; in test [3] it was 15.2%; in test [4] it was 2.69%; in the test on Trypanosoma cruzi, -2.77%; in [5], -1.16%. Besides, the Percent Effect in [6] is -1.56%; in the test listed under Homo sapiens, 13.7%; in test [7], 5.38%; in [8] it was 6.49%; in [9], -8.01%.

Regarding `COCCN(C)Cc1ccc(OC)c(OC(F)F)c1`, the Percent Effect is -0.72% in test [1]; 0% in test [2]; 2.88% in [3]; 0.875% in test [4]; -20.8% in the test on Trypanosoma cruzi; 6.9% in test [5]. Further, the Percent Effect in test [6] was 0.499%; in the test listed under Homo sapiens, -9.7%; in test [7], -1.07%; in [8] it was -6.17%; in [9], 2.42%.

As for `CC(NC(=O)CCC(=O)c1cccs1)c1nnc2n1CCCCC2` (stereo unspecified), the Percent Effect in test [1] was -1.87%; in [2], -2.7%; in [3] it was -8.57%; in test [4], -0.426%; in the test on Trypanosoma cruzi, -3.06%; in [5], 5.73%. Besides, the Percent Effect in test [6] is -5.39%; in the test listed under Homo sapiens, 10%; in test [7] it was 3.96%; in test [8], 13.4%; in test [9] it was 2.68%.

Regarding `O=C(CN(Cc1ccccc1)CC1CCOCC1)NC(=O)NC1CC1`, the Percent Effect in [1] is -9.18%; in test [2] it was 0%; in test [3], 0.0982%; in [4] it was -1.54%; in the test on Trypanosoma cruzi it was -4.96%; in test [5], -4.39%. For the same compound, the Percent Effect in test [6] was 3%; in the test listed under Homo sapiens, -3.5%; in test [7], 1.04%; in test [8] it was -3.7%; in [9] it was 1.29%.
